From PubChem BioAssay (NCATS) come the findings set out here.

Results filed as inconclusive are left out. Calls of active or inactive are those of the source. Calls come from the whole dose curve; as a rule, active = well fitted activation curve with a large enough effect; inconclusive = small, poorly fitted or top-dose-only effect; inactive = no such curve, though single readings can be large or run the other way.
Potency is the fitted concentration of half-maximal effect.

Sequence of Cellular tumor antigen p53 (Homo sapiens) (P04637 whole entry, looked up): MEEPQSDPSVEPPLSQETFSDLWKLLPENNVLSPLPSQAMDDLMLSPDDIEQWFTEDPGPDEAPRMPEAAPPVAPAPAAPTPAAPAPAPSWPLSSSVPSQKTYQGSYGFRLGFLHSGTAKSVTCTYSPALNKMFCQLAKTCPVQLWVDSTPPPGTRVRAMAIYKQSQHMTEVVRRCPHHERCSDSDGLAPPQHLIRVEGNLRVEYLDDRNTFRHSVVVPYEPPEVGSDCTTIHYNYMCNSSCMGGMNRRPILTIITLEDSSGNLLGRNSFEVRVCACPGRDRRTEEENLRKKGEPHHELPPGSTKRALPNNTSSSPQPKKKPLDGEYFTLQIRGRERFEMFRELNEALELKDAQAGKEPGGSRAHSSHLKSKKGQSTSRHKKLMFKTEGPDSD

This assay has as its target Cellular tumor antigen p53 (Homo sapiens) (UniProt P04637). The experiment in a line: Primary qHTS for small molecule compounds that upregulate eGFP-tagged delta133p53alpha (in N-terminal) cells. (AID 2060322).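 For activation: cells pre-induced with doxycycline then dosed without doxycycline; series mostly up to about 56 µM; 0% = DMSO vehicle and 100% = reference activator.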 Note: nearly all actives have a fitted effect of over 75% in size. To be noted: NCI-H358 eGFP-delta133p53alpha fluorescence, 24 h; activation: stronger effect = higher value. The essentials: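 NCI-H358 cells pre-induced 24 h with 10 ng/ml doxycycline for eGFP-delta133p53alpha, plated dox-free and exposed 24 h at 37C to titrated compounds. Fixed, Hoechst-stained; gated GFP peak intensity by laser scanning cytometry, normalized to DMSO (0%) and 57.5 uM 5-azacytidine (100%).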
Consider `C[C@@H](c1ncncc1F)C(O)(Cn1cncn1)c1ccc(F)cc1F` (stereo not given in full), for which the activation was -2.82% (inactive). As for `Cc1ccc2ccc(Cl)cc2n1`, the activation was -5.08% (inactive).

`CN(CC=CC#CC(C)(C)C)Cc1cccc2ccccc12`: the activation was 36.7% (inactive). Consider `C=C1C(=O)OC2C=C(C)CCC=C(C)CCC12` (stereo not given), for which the activation is 22% (inactive). `CCCCc1cc2ccccc2c(OCCN(C)C)n1`: the activation is -0.565% (inactive). Turning to `CCN1CCCC1CN` (stereo not given), the activation was 3.35% (inactive). In the case of `O=C(C=Cc1c(C(=O)O)[nH]c2cc(Cl)cc(Cl)c12)Nc1ccccc1`, the activation was 33.2% (inactive). On the same count and under the same terms, for `COc1cc(O)cc(O)c1` the value was -1.67% (inactive). As to `CCCCC1C(=O)N(c2ccccc2)N(c2ccc(O)cc2)C1=O` (stereo not given), the Potency was 4.37 µM (active).

For the compound `C[C@@]12C(=O)OC(=O)[C@@]1(C)C1CCC2O1`, the Potency is 9.68 µM (active). For the compound `N[C@@H](CSSC[C@H](N)C(=O)O)C(=O)O`, the activation is 24.3% (inactive). Same read-out and setting: for `O=C(O)c1ccc(OCCCOc2ccc(C(=O)O)cc2)cc1` the value was -13% (inactive); for `COc1ccc(C2C(=O)c3ccccc3C2=O)cc1`, -15.9% (inactive); for `CC(C)c1cc2c(c(O)c1O)[C@@]13CCCC(C)(C)[C@@H]1[C@H](OC3=O)C2=O`, 0% (inactive).

In the case of `COc1cc(C(=S)N2CCOCC2)ccc1O`, the activation is -10.7% (inactive). On to `OCCCc1ccccc1`, for which the activation is -6.21% (inactive). The same measure, in the same setting: for `NC(=O)C1(N2CCCCC2)CCN(CCCN2c3ccccc3CCc3ccc(Cl)cc32)CC1` the value was 3.35% (inactive). On to `CC(=O)OCC(=O)[C@@]12N=C(C)O[C@H]1C[C@H]1[C@@H]3CCC4=CC(=O)C=C[C@]4(C)[C@@H]3[C@@H](O)C[C@@]12C`, for which the activation was -1.97% (inactive). With `O=C(O)c1ccccc1OP(=O)(O)O`, the activation is -6.21% (inactive). Same read-out and setting: for `Cc1c(C)n(Cc2ccccc2)c2ccc(C(=O)OCCN(C)C)cc12` the value was -0.837% (inactive). Regarding `O=C1Cc2cc(Cl)ccc2N1`, the activation is 5.08% (inactive). Consider `CC(C)(C)CC(C)(C)c1ccc(O)c(-n2nc3ccccc3n2)c1`, for which the activation is -0.565% (inactive). On the same count and under the same terms, the value for `O=C(Nc1cccc2c(=O)cc(-c3nn[nH]n3)oc12)c1ccc(OCCCCc2ccccc2)cc1` was -4.79% (inactive); that for `O=C1c2cccc(O)c2C(=O)c2c(O)cccc21` was -22.6% (inactive).

Consider `CCCCC(CC)CNC(=O)CC(C)OC(=O)CCC(=O)O` (stereo not given), for which the activation was 11.7% (inactive).
